tim10-1 inh – tim10-1 yeast growth inhibition; S. cerevisiae tim10-1 ts strain growth, BacTiter-Glo, 24 h; inhibition, % at 20 µM; AID 463190; 2.2% of 330,000 active;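 active = inhibition of at least 40%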;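 note: mutant grown at 25 °C; 0% = DMSO wells with yeast and 100% = wells holding no yeast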
tim23-1 inh – growth inhibitors of tim23-1 mutant yeast | S. cerevisiae tim23-1 growth, BacTiter-Glo luminescence, 24 h | inhibition, % at 20 µM | 1.3% of 330,000 active;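 active = growth inhibition of the mutant yeast at or above 50%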;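 note: temperature-sensitive mutant grown at 25 °C; plate controls were DMSO-treated mutant yeast for no effect and medium wells lacking yeast for full effect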
NLRP3 yeast inh – NALP3 inhibition in yeast; Yeast reconstituted NLRP3/ASC/caspase-1, beta-gal luminescence, 24 h; inhibition, % at 10 µM; 0.39% of 330,000 active;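 active = inhibition of 50% or more; inactive = inhibition below 50%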;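 note: plate controls were induced DMSO wells for no effect and uninduced yeast grown without galactose for full effect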
TIM10 inh – inhibits growth of TIM10 yeast strain; 1.4% of 330,000 active; S. cerevisiae TIM10 strain growth, BacTiter-Glo luminescence, 24 h; inhibition, % at 10 µM;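 active = inhibition of 40% or more at the single tested concentration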;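 note: wild-type TIM10 isogenic control strain grown at permissive 25 °C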
SKKanGAS inh – SKKanGAS growth inhibition; S. pyogenes SKKanGAS, kanamycin growth, BacTiter-Glo, 6 h; inhibition, % at 7.5 µM; 1.3% of 300,000 active; AID 1662;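 active = mean replicate score, as percent of positive control median, at least 50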;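 note: strain carries kanamycin resistance gene driven by streptokinase promoter and grows in 40 µg/ml kanamycin; loss of luminescence reflects streptokinase promoter inhibition or plain growth inhibition; 0% = median of DMSO wells and 100% = positive control at its reference dose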
NALP1 inh – NALP1 inhibition | 0.61% of 280,000 active | S. cerevisiae NALP1/ASC/caspase-1 growth, X-gal OD620, 72 h | inhibition, % at 10 µM | AID 2071; in the data active = inhibition mostly above about 24%, no sharp cut-off; inactive = mostly below about 32%
tim10-1 conf – confirmation of tim10-1 mutant yeast growth inhibitors; shares compounds with tim10-1 inh; S. cerevisiae tim10-1 ts strain growth, BacTiter-Glo, 24 h; inhibition, % at 20 µM; 56% of 7,400 active; AID 463213;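 active = inhibition of yeast growth at or above a set limit in either of two repeat tests at 20 µM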;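 note: tim10-1 mutant grown at permissive 25 °C to find synthetic lethal compounds; 0% = DMSO yeast wells and 100% = medium wells without yeast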
TIM10 conf – confirmation of TIM10 yeast growth inhibitors | shares compounds with TIM10 inh | S. cerevisiae tim10 strain growth, BacTiter-Glo luminescence, 24 h | inhibition, % at 10 µM | 63% of 4,600 active | AID 463215;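 active = inhibition of yeast growth at or above a set limit in either of two replicates at 10 µM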;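 note: this counterscreen used the strain with wild-type TIM10; 0% = yeast with DMSO and 100% = medium wells lacking yeast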
tim23-1 conf – confirmation of tim23-1 mutant yeast growth inhibitors; inhibition, % at 20 µM; shares compounds with tim23-1 inh; S. cerevisiae tim23-1 growth, BacTiter-Glo luminescence, 24 h; AID 463218; 83% of 4,400 active;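 active = inhibition above about 39% in either of two replicate wells at 20 µM, limit read from the data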;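 note: temperature-sensitive tim23-1 mutant grown at 25 °C; 0% = DMSO wells with yeast and 100% = medium wells without yeast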
Starred values were filed as active, the others as inactive; · = no result shown; ! = repeats disagree. This is a sample that favours compounds with a hit; in the whole collection about 4.9% have one here.

SMILES	tim10-1 inh	tim23-1 inh	NLRP3 yeast inh	TIM10 inh	SKKanGAS inh	NALP1 inh	TIM10 conf	others
CC1=CC(C)(C)n2c(O)c(N=N)c3c(C)ccc1c32	3.9	33.8	14.2	19.7	13.6	33.5	·
CC(C)=NOc1cc(NC(=O)CCl)cc([N+](=O)[O-])c1	51.6*	65.5*	15.7	30.6	-5.7	30.8	·	tim10-1 conf=27.6;tim23-1 conf=46.7*
NS(=O)(=O)c1ccc(NC(=O)c2ccc(S(=O)(=O)N3CCCCCC3)cc2)cc1	3.0	10.1	19.9	-4.8	·	·	·
O=C(CNC(=O)c1ccccc1)NCCCSc1ccccc1	-13.7	4.6	5.8	-10.4	·	·	·
Cn1c(=O)c2c(ncn2CC(=O)OCC(=O)Nc2cc(Cl)ccc2C#N)n(C)c1=O	-7.4	-18.0	6.5	-1.9	·	·	·
Cc1cn([C@H]2C[C@H](O)[C@@H](CCC(=O)NCCN3CCCCC3)O2)c(=O)[nH]c1=O	7.2	26.6	·	-16.9	·	·	·
COc1cc(CN(C)Cc2cccc3ccccc23)cc([N+](=O)[O-])c1O	13.3	15.1	-18.6	7.5	3.4	18.1	·
O=C(CSc1ccccc1)Nc1ccc(N2CCOCC2)c(F)c1	-12.5	6.1	30.3	-7.0	-9.3	10.2	·
Cc1cc2c(c(C)c1CCO)C(=O)[C@H](C)C2	0.3	9.5	21.8	-7.6	·	·	·
COc1cc(C(C[N+](=O)[O-])c2c(-c3ccccc3)cc3ccccn23)cc(OC)c1OC (configuration not stated)	41.3*	54.4*	20.4	34.4	-1.0	9.5	·	tim10-1 conf=33.3*;tim23-1 conf=69.4*
COc1ccc(SN=C2C(C)=CC(=O)C=C2C)cc1	70.9*	75.0*	10.9	91.3*	-0.6	1.7	96.4*	tim10-1 conf=73.0*;tim23-1 conf=74.5*
O=C(NC(=S)Nc1ccc(N2CCCCC2)cc1)c1cccs1	43.6*	51.1*	30.6	54.6*	4.9	32.8	27.4	tim10-1 conf=13.6;tim23-1 conf=50.0*
S=c1[nH]nc(-c2cc(-c3ccccc3)n[nH]2)n1/N=C/c1ccc(Cl)c(Cl)c1	6.7	8.8	14.6	7.8	22.0	9.1	·
Cc1ccc(N=c2ssnc2Cl)cc1	64.4*	66.0*	18.0	27.0	-5.6	8.1	·	tim10-1 conf=63.2*;tim23-1 conf=90.2*
C/C(=N\Nc1ccc(Cl)c(C(=O)O)c1)c1ccc(N2CCOCC2)cc1	10.3	16.2	-14.8	-11.6	2.6	10.2	·
CCc1cc(-c2n[nH]c(=S)n2CC)cs1	13.5	33.7	16.8	6.7	3.3	18.0	·
COc1ccc(/C(N)=N/OC(=O)c2cccc([N+](=O)[O-])c2)cc1	42.1*	66.2*	7.1	31.7	6.6	-14.8	·	tim10-1 conf=54.0*;tim23-1 conf=73.9*
O=C(NC1CCCCCCC1)c1ccccc1O	46.5*	64.8*	24.3	48.8*	10.4	19.3	46.5*	tim10-1 conf=34.3*;tim23-1 conf=59.5*
CC(C)CC(=O)Nc1c(C(=O)N2CCN(Cc3ccccc3)CC2)oc2ccccc12	29.3	32.4	18.7	22.4	0.9	11.5	·
CC(C)Sc1cc(N2CCCC2)nc(-c2ccccc2Cl)n1	11.9	29.8	34.0	16.1	-10.8	34.8	·
CC(C)(C)C(=O)NC(=S)N1CCc2ccccc21	11.9	2.8	-1.1	3.0	-9.3	16.8	·
O=C(Nc1nc2ccsc2c(=O)s1)C1CCC1	-8.1	33.1	34.4	2.7	4.4	·	·
CNC(=O)c1ccsc1NC(=O)c1ccccc1	-14.9	-20.6	40.9	10.8	-3.2	15.8	·
CC1CCCCC1NC(=O)/C(C#N)=C/c1ccc(F)c(F)c1 (configuration not stated)	48.0*	54.5*	22.9	59.1*	11.2	40.2	70.1*	tim10-1 conf=59.2*;tim23-1 conf=46.3*
CCOc1cccc(NCc2cc3c(C(C)(C)C)nn(-c4ccccc4)c3[nH]c2=O)c1	49.8*	67.8*	24.1	42.2*	18.1	9.0	24.9	tim10-1 conf=41.8*;tim23-1 conf=65.2*
SMILES	tim10-1 inh	tim23-1 inh	NLRP3 yeast inh	TIM10 inh	SKKanGAS inh	NALP1 inh	TIM10 conf	others
Cc1nnc(N2C(=O)c3cccc4c([N+](=O)[O-])ccc(c34)C2=O)s1	84.7*	66.5*	10.4	36.0	-0.1	3.3	·	tim10-1 conf=64.3*;tim23-1 conf=68.0*
Cc1ccc(C(=O)Nc2cccc(NC(=O)c3cccs3)c2)c(C)c1	46.7*	52.9*	19.6	21.0	11.8	10.5	·	tim10-1 conf=36.4*;tim23-1 conf=49.9*
N/C(Cc1ccc([N+](=O)[O-])cc1)=N\OC(=O)CC1CCCCC1	64.9*	79.2*	30.5	86.1*	-0.4	39.1	91.7*	tim10-1 conf=64.0*;tim23-1 conf=82.8*
O=C1c2ccccc2-c2n[nH]c3cccc1c23	59.1*	67.5*	46.1	33.1	·	·	·	tim10-1 conf=25.1;tim23-1 conf=66.8*
Cc1ccc(-c2nnc(N(C)C(=O)c3cccnc3)s2)cn1	-1.9	-7.2	6.3	13.6	2.5	-7.8	·
Cc1nn2c(-c3ccncc3)nnc2c2ccccc12	56.8*	51.6*	17.0	76.0*	·	24.5	74.5*	tim10-1 conf=65.1*;tim23-1 conf=42.6*
COc1ccc(S(=O)(=O)N2CCN(C)CC2)cc1C(=O)Nc1ccccc1	-8.9	-0.9	19.6	-4.1	1.2	·	·
Cc1cccc(N2CCN(C(=S)NCc3ccco3)CC2)c1C	55.1*	53.0*	20.3	19.6	22.2	42.7	·	tim10-1 conf=47.7*;tim23-1 conf=43.0*
CSCCC(NC(=O)c1ccccc1)C(=O)NCCc1ccccc1 (configuration not stated)	13.0	18.7	19.2	-3.6	-4.4	12.4	·
Cc1ccnc(Nc2nc(-c3sc(C)nc3C)cs2)c1	48.2*	82.2*	-9.5	38.7	-7.7	·	·	tim10-1 conf=25.2;tim23-1 conf=58.5*
COc1ccc(C2CC(c3ccccc3)Nc3nc(NS(C)(=O)=O)nn32)cc1 (configuration not stated)	0.6	7.8	10.7	-2.2	-11.6	·	·
COc1ccc(-n2cccc2/C=C/[N+](=O)[O-])cc1	62.0*	83.1*	7.4	59.1*	25.8	113.5*	-8.6	tim10-1 conf=52.8*;tim23-1 conf=72.7*
COc1cc2c(cc1OC)/C(=C/c1ccc(Cl)cc1)C(=O)OC2	41.4*	55.4*	18.5	2.1	-8.4	34.6	·	tim10-1 conf=12.4;tim23-1 conf=47.2*
CCOC(=O)C1(CCOc2ccccc2)CCN(C(=O)CCSC)CC1	·	·	·	·	0.2	·	·
Cc1ccc(S(=O)(=O)NCCC(c2ccccc2)c2ccco2)cc1 (configuration not stated)	-18.6	37.4	-0.9	-8.0	14.2	10.8	·
O=C(OCc1nc2ccccc2[nH]1)C12CC3CC(CC(C3)C1)C2	57.8*	58.1*	3.5	40.0	-0.5	-0.8	23.6	tim10-1 conf=50.6*;tim23-1 conf=43.4*
COc1ccc(C(=O)NNC(=O)c2ccccn2)cc1	51.8*	51.3*	-0.5	32.9	4.3	34.4	·	tim10-1 conf=40.5*;tim23-1 conf=42.1*

Assay outcomes from PubChem BioAssay.
